Source: PubChem BioAssay
The source made the active and inactive calls.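 The calls were made as follows, unless noted: active = fluorescence slope after compound addition differing from the mean of all screened samples at 99.7% confidence, in either direction; inactive = the rest.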

How the values were obtained:
[1] = inhibitors of TNFa-induced NFkB p65 translocation, primary screen, imaging, HUVEC, MLSMR starter and 10KST1 sets (AID 438;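 active = inhibition above 20% together with a positive visual image hit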;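 also: compound added about 3h40 before a 20 min TNFalpha stimulation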;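 as to inhibition: signal is the nuclear over cytoplasmic p65 intensity ratio per well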); details: HUVEC TNFa-induced p65 nuclear translocation; cell count: measured here: nuclei count (cytotoxicity indicator), at 2.08 µM; inhibition: at 2 µM, stronger effect = higher value, 0% TNFa-plus-vehicle, 100% no-TNFa wells
[2] = inhibitors of mutant huntingtin aggregation, primary screen, imaging, exon1htt(103Q)mCFP cells, high-content imaging (AID 483;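 active = visual image review flags a hit and inhibition of aggregation exceeds 20%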;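 also: compound exposure lasted 3 days before fixation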;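 as to nuclei count: percent of the per-plate median nuclei count of sample wells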); details: exon1htt(103Q)mCFP cell line, aggregate imaging, at 2 µM; inhibition of aggregation: stronger effect = higher value; nuclei count: measured here: cell count, toxicity
[3] = inhibitors of E-selectin induction by TNFa, primary screen, imaging, HUVEC, immunofluorescence, MLSMR starter and 10KST1 sets (AID 487;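 active = visually confirmed hit in the image check and inhibition above 20%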;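 as to inhibition: signal is fraction of cell area covered by stained E-selectin grains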;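 as to nuclei count: 100% = median nuclei count of all wells on the same plate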); details: HUVEC TNFalpha-induced E-selectin immunofluorescence imaging, at 2 µM; inhibition: stronger effect = higher value; nuclei count: measured here: cell number, toxicity
[4] = target: Voltage-gated potassium channel subunit beta-2 (Rattus norvegicus) (UniProt P62483); assay: KvBeta enzyme negative modulators, primary screen, biochemical, NADPH fluorescence (AID 622;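 active = fluorescence slope higher than the sample average by over 3 SD, cut at about -0.22 in these data, passing the limit was not always enough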;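 also: slope of raw intensity against log time taken from 70 to 1610 s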); details: recombinant KvBeta, 4-cyanobenzaldehyde reduction, at 10 µM, stronger effect = higher value
[5] = target: Voltage-gated potassium channel subunit beta-2 (Rattus norvegicus) (UniProt P62483); assay: KvBeta positive modulators, primary screen, biochemical, NADPH fluorescence (AID 623;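 active = NADPH fluorescence slope more negative than the mean of all samples by about 3 SD, 99.7% confidence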;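 also: fluorescence intensity change per second fitted from 20 to 320 s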); details: Recombinant KvBeta, NADPH fluorescence decrease slope, 10 min; at 10 µM; stronger effect = lower value
[6] = target: Alpha-2C adrenergic receptor (Homo sapiens) (UniProt P18825); assay: modulators of alpha2C/GIRK thallium flux, primary screen, cell-based, HEK293 alpha2C/GIRK1/2 (AID 624); details: thallium flux BTC fluorescence, at 10 µM, actives lie on both sides;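 also: slope of fluorescence ratio to pre-addition baseline per second over 15 to 24 s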
[7] = inhibitors of Sendai virus-induced IRF3 signaling, primary screen, TLR/RLR signaling modifier project, cell-based, Sendai virus stimulus, luciferase, 10K MLSCN set (AID 602276;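 active = inhibition at or above 50% at 10 µM; inactive = inhibition below 50%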;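 also: firefly luciferase from ISG56 promoter only with Renilla not read in this screen; 0% = Sendai virus plus DMSO and 100% = medium plus DMSO without virus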); details: HEK293 RL24 IRF3 luciferase reporter, at 10 µM, stronger effect = higher value
[8] = inhibitors of poly I:C-induced TLR3 signaling, primary screen, cell-based, poly I:C stimulus, luciferase, 10K MLSCN set (AID 602277;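 active = inhibition of the reporter signal at or above 50%; inactive = inhibition below 50%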); details: HEK293-TLR3 RL24 IRF3 luciferase reporter, at 10 µM, stronger effect = higher value

Sequence of Voltage-gated potassium channel subunit beta-2 (Rattus norvegicus) (P62483 whole entry, looked up): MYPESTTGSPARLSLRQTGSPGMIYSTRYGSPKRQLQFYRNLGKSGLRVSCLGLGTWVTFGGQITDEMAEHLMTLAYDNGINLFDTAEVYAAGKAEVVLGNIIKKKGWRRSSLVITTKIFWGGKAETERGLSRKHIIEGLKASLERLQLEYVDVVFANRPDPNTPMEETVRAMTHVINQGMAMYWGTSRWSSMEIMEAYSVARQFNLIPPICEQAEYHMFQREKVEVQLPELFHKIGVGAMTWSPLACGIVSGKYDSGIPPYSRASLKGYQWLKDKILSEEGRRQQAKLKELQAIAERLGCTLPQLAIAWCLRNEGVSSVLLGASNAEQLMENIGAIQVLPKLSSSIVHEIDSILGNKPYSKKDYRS
Sequence of Alpha-2C adrenergic receptor (Homo sapiens) (P18825 whole entry, looked up): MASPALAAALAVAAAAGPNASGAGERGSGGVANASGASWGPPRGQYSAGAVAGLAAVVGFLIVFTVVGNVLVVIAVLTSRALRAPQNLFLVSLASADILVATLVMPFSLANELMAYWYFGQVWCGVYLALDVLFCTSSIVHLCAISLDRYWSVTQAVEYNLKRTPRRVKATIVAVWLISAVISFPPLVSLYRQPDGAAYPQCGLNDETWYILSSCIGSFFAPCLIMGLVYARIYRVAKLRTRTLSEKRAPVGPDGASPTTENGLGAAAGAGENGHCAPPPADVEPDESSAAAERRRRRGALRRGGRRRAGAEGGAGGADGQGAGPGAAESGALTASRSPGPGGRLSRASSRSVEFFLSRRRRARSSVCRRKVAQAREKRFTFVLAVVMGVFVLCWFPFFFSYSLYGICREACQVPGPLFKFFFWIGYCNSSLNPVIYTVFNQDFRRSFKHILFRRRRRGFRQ

Row | SMILES | cell count [1] | inhibition [1] | inhibition of aggregation [2] | nuclei count [2] [%] | inhibition [3] | nuclei count [3] [%] | fluorescence slope [4] | NADPH fluorescence slope [5] | slope [6] | inhibition [7] | inhibition [8]
1 | CC1=Nn2c(nnc2-c2ccc(F)cc2)SC1 | 340 | -2.4% (inactive) | 4% (inactive) | 107 | -66% (inactive) | 95.6 | -0.33 (inactive) | -4.3e-05 (inactive) | 0.00575 (inactive) | -12.4% (inactive) | -3.16% (inactive)
2 | Cc1noc(C)c1CSc1nnc2n(-c3ccccc3)c(=O)c3ccccc3n12 | 342 | -4% (inactive) | 12.7% (inactive) | 85.8 | -27.6% (inactive) | 89.5 | -0.411 (inactive) | -1e-05 (inactive) | 0.00571 (inactive) | 7.36% (inactive) | 20.9% (inactive)
3 | C#CCNc1c(C)c(C)nc2ncnn12 | 306 | -9.4% (inactive) | 32.2% (inactive) | 86.1 | -44.2% (inactive) | 89.3 | -0.592 (inactive) | -3.6e-05 (inactive) | 0.00371 (inactive) | 14.5% (inactive) | 9.86% (inactive)
4 | COc1ccc(S(=O)(=O)N2Cc3ccccc3CC2C(=O)Nc2ccc(O)cc2)cc1OC (centres undefined) | 772 | -2.9% (inactive) | -7.4% (inactive) | 119 | -42.8% (inactive) | 114 | -0.556 (inactive) | -6e-05 (inactive) | 0.0071 (inactive) | 8.15% (inactive) | 29.5% (inactive)
5 | CCOc1ccc(N(CC(=O)OC)S(=O)(=O)c2ccc(OC)c(OC)c2)cc1 | 444 | 6.3% (inactive) | -1.6% (inactive) | 104 | 9.4% (inactive) | 101 | -0.455 (inactive) | 6.6e-05 (inactive) | 0.00363 (inactive) | -8.61% (inactive) | 15.5% (inactive)
6 | CCOC(=O)N1CCC(NC(=O)CCN2C(=O)COc3ccccc32)CC1 | 322 | -2.6% (inactive) | 11.5% (inactive) | 106 | -22.4% (inactive) | 127 | -0.27 (inactive) | 1.7e-05 (inactive) | 0.00554 (inactive) | 17% (inactive) | 17.2% (inactive)
7 | CCOc1ccc(C(=O)Nc2ccc(N3CCN(C)CC3)cc2)cc1Br | 434 | 3.4% (inactive) | 0.4% (inactive) | 95.5 | 6.4% (inactive) | 89.5 | -0.571 (inactive) | -3.6e-05 (inactive) | 0.00342 (inactive) | -15.1% (inactive) | -22.4% (inactive)
8 | COc1cc2c(cc1OC)-c1nnc(C)n1C1(CCCC1)C2 | 849 | 2.9% (inactive) | -14.8% (inactive) | 132 | -70.9% (inactive) | 120 | -0.606 (inactive) | 3.2e-05 (inactive) | 0.00696 (inactive) | 10.3% (inactive) | 1.68% (inactive)
9 | CC(=O)c1ccc(OCC(O)CN2CCN(CCO)CC2)cc1 (centres undefined) | 605 | -6.1% (inactive) | -14.2% (inactive) | 104 | -19.7% (inactive) | 113 | -0.549 (inactive) | -2.9e-05 (inactive) | 0.00738 (inactive) | 13.3% (inactive) | 40.3% (inactive)
10 | Cc1nnc(SCC(=O)N2CCC(C(=O)Nc3nccs3)CC2)n1Cc1ccccc1 | 405 | 6.1% (inactive) | 8.5% (inactive) | 104 | 10.2% (inactive) | 100 | -0.604 (inactive) | -4.4e-05 (inactive) | 0.00447 (inactive) | 18.3% (inactive) | 17% (inactive)
11 | CCOC(=O)c1cc2c(=O)n3cccc(C)c3nc2n(CCOC)c1=NC(=O)c1ccncc1 | 397 | -0.2% (inactive) | -15.8% (inactive) | 100 | -4.6% (inactive) | 96.5 | -0.346 (inactive) | -4.3e-05 (inactive) | 0.00713 (inactive) | 16.8% (inactive) | 12.5% (inactive)
12 | C=CCn1c(N)c(C(=O)NCCC2=CCCCC2)sc1=S | 450 | 6.6% (inactive) | -12.8% (inactive) | 104 | 4% (inactive) | 116 | -0.626 (inactive) | -1.2e-05 (inactive) | 0.00668 (inactive) | 0.338% (inactive) | -64.6% (inactive)
13 | O=C(O)c1cccn2c(=O)c3ccccc3nc12 | 799 | -2.3% (inactive) | -14.1% (inactive) | 84.3 | -19.6% (inactive) | 126 | -0.313 (inactive) | -2.6e-05 (inactive) | 0.0061 (inactive) | 8.6% (inactive) | 6.83% (inactive)
14 | COC(=O)c1ccccc1NC(=O)N1CCCC1 | 380 | -0.9% (inactive) | 0.5% (inactive) | 99.5 | -45.5% (inactive) | 115 | -0.434 (inactive) | -3.7e-06 (inactive) | 0.00581 (inactive) | -4.5% (inactive) | 0.116% (inactive)
